23 molecules from PubChem BioAssay (NCATS) can be followed below.

Test [1] is described as follows: Viability qHTS for spleen associated tyrosine kinase inhibitor (SYKi) naive MV4-11 cells (AID 1963823). Note: nearly all actives have a fitted effect of over 40% in size. As to conditions: MV4-11 AML viability, CellTiter-Glo luminescence, 72 h; series mostly up to 45 µM. In a few lines:
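SYK inhibitor-naive MV4-11 cells, 500 per well, exposed to compounds for 72 hr at 37 C, 5% CO2. Viability read as CellTiter-Glo luminescence after 10 min at room temperature.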
Background: Quantitative high-throughput screening tests each substance at several concentrations.

The nature of test [2]: Viability qHTS for spleen associated tyrosine kinase inhibitor (SYKi) drug resistant MV4-11 cells (AID 1963824). Note: nearly all actives have a fitted effect of over 35% in size. Conditions: SYKi-resistant MV4-11 viability, CellTiter-Glo, 72 h; series mostly up to 45 µM. In a few lines: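 CellTiter-Glo luminescence, read 10 min after reagent addition, reports viability after a 72 hr compound exposure. Cells are an MV4-11 line made resistant to SYK inhibition, seeded at 500 per well onto compound-containing plates.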

The structures appear in SMILES notation. Records with an inconclusive call do not appear. Unmarked numbers belong to inactive results. Calls of active or inactive are those of the source. Calls come from the whole dose curve; as a rule, active = well fitted cell-killing curve with a large enough effect; inconclusive = small, poorly fitted or top-dose-only effect, or effect the other way; inactive = no such curve, though single readings can be large or run the other way.
Potency is the fitted concentration of half-maximal effect.

With `OC/C=C/c1ccc(O[C@@H]2O[C@H](CO)[C@@H](O)[C@H](O)[C@H]2O)cc1`, the Potency result in test [1] and in test [2] was “inactive” each time.

As for `CN(C)CCOc1cc(NS(=O)(=O)c2c(Cl)cc(C(F)(F)F)cc2Cl)ccc1Cl`, the Potency entry in test [1] and in test [2] was “inactive” throughout.

With `O=C(/C=C/c1ccccc1)OCC1=CC[C@@H]2C(C(=O)O)=CO[C@@H](O[C@@H]3O[C@H](CO)[C@@H](O)[C@H](O)[C@H]3O)[C@H]12`, the Potency entry in test [1] and in test [2] was “inactive” each time.

Take `COC1=CC(=O)O[C@@H](/C=C/c2ccccc2)[C@@H]1O`: the Potency result in test [1] and in test [2] was “inactive” each time.

Regarding `CCOc1nc2cccc(C(=O)OCc3oc(=O)oc3C)c2n1Cc1ccc(-c2ccccc2-c2noc(O)n2)cc1`, the Potency entry in test [1] and in test [2] was “inactive” throughout.

Turning to `CC(C)[C@@](O)(c1ccc2cc(OC(F)F)c(OC(F)F)cc2c1)c1cn[nH]n1`, the values for the Potency in test [1] and in test [2] were 18400 nM (active) and 20600 nM (active), respectively.

With `CC(C)(C)Nc1nc(Nc2ccc(C(N)=O)cc2)cc(N)c1C#N`, the values for the Potency in test [1] and in test [2] were 1640 nM (active) and 2310 nM (active), respectively.

Take `C[C@]12CCC[C@](C)(C(=O)O)C1CCC13C=C(CO)C(CCC12)C3` (stereo partly specified): the Potency entry in test [1] and in test [2] was “inactive” throughout.

For `CC(C)(C)Nc1nc2cc(Cl)c(Cl)cc2nc1S(C)(=O)=O`, the Potency in test [1] and in test [2] was 731 nM (active) in each case.

For `CC1(C)CC[C@]2(C(=O)O[C@@H]3O[C@H](CO)[C@@H](O)[C@H](O)[C@H]3O)CC[C@]3(C)C(=CCC4[C@@]5(C)CC[C@H](O[C@@H]6O[C@H](C(=O)O)[C@@H](O[C@@H]7O[C@H](CO)[C@@H](O)[C@H](O)[C@H]7O)[C@H](O)[C@H]6O[C@@H]6O[C@H](CO)[C@@H](O)[C@H](O)[C@H]6O)C(C)(C)C5CC[C@]43C)C2C1` (stereo partly specified), the viability (% of control) in test [1] is 93% [at 9.25 µM]. In addition, the viability, % of control in test [2] is 104% [at 9.25 µM].

With `COc1cc(O)cc(C)c1C(=O)OC1C(CO)OC(n2ccc(=O)[nH]c2=O)C1OC(C)=O` (stereo unspecified), the Potency in test [1] was 5630 nM (active). The Potency result in test [2] was “inactive”.

As to `COC1CC(O[C@H]2CC[C@@]3(C)C(CCC4C3[C@H](OC(C)=O)[C@@H](OC(=O)/C=C/c3ccccc3)[C@]3(C)C(C(C)=O)CC[C@]43O)C2)OC(C)C1OC1CC(OC)C(OC2CC(OC)C(OC3OC(C)C(OC4OC(CO)C(O)C(O)C4O)C(OC)C3O)C(C)O2)C(C)O1` (stereo partly specified), the viability (% of control) in test [1] was 48.3% [at 9.25 µM]. The viability, % of control in test [2] is 45.7% [at 9.25 µM].

`CC(CCC1C(C(=O)O)=CC(=O)CC1(C)C)O[C@@H]1O[C@H](CO)[C@@H](O)[C@H](O)[C@H]1O` (stereo partly specified): the Potency entry in test [1] and in test [2] was “inactive” in each case.

Consider `COc1cc(O)cc(OC2OC(CO)C(O)C(O)C2O)c1` (stereo unspecified), for which the Potency entry in test [1] and in test [2] was “inactive” throughout.

Turning to `CC1OC(OC2C(CO)OC(OCC3OC(OC(=O)C45CCC(C)(C)CC4C4=CCC6C7(C)CCC(OC8OC(C(=O)O)C(O)C(OC9OC(CO)C(O)C(O)C9O)C8O)C(C)(C)C7CCC6(C)C4(C)CC5)C(O)C(O)C3O)C(O)C2O)C(O)C(O)C1O` (stereo unspecified), in test [1], the viability (% of control) was 92.6% [at 9.25 µM]. The viability, % of control in test [2] was 105% [at 9.25 µM].

For `CC1C(O)C(O)C2C(C(=O)OCCc3ccc(O)cc3)=COC(O[C@@H]3O[C@H](CO)[C@@H](O)[C@H](O)[C@H]3O)C12` (stereo partly specified), the Potency result in test [1] and in test [2] was “inactive” each time.

In the case of `CC[C@H](C)[C@H](NC(=O)[C@H]([C@@H](C)CC)N(C)C(C)=O)C(=O)N[C@H](C(=O)N[C@@H](CC(C)C)C(=O)[C@@]1(C)CO1)[C@@H](C)O`, the Potency in test [1] was 5.8 nM (active); in test [2], 7.3 nM (active).

As to `C=C1C(=O)O[C@@H]2/C=C(\C)CC/C=C(/C=O)[C@H](OC)[C@@H](OC(=O)C(C)C)[C@@H]12`, the figures for the Potency in test [1] and in test [2] were 4040 nM (active) and 2550 nM (active), respectively.

Take `O=C(/C=C/c1ccccc1)OC[C@]12O[C@H]1[C@@H](O)[C@@H]1C=CO[C@@H](O[C@@H]3O[C@H](CO)[C@@H](O)[C@H](O)[C@H]3O)[C@@H]12`: the Potency entry in test [1] and in test [2] was “inactive” throughout.

Consider `CCC(C)(O)C(O)C(=O)OCc1ccc(O[C@@H]2O[C@H](CO)[C@@H](O)[C@H](O)[C@H]2O)c(OC)c1` (stereo partly specified), for which the Potency entry in test [1] and in test [2] was “inactive” throughout.

In the case of `CCCN(CCC)C(=O)C(CCC(=O)OCCCN1CCN(CCOC(=O)Cc2c(C)n(C(=O)c3ccc(Cl)cc3)c3ccc(OC)cc23)CC1)NC(=O)c1ccccc1` (stereo unspecified), the Potency in test [1] was 23100 nM (active); in test [2], 20600 nM (active).

For the molecule `C=C(C)C(=O)O[C@H]1C[C@@](C)(O)C2(O)CCC(C)(/C=C3/OC(=O)C(COC)=C31)O2` (stereo partly specified), the results for the Potency in test [1] and in test [2] were 718 nM (active) and 453 nM (active), respectively.

Regarding `CC(=O)O[C@H]1[C@H](Oc2ccccc2COC(=O)C2(O)C=CCCC2=O)O[C@H](CO)[C@@H](O)[C@@H]1O` (stereo partly specified), the Potency entry in test [1] and in test [2] was “inactive” throughout.
